# Only a sample is shown.
# CYP2C19 inhib: blocks human cytochrome P450 2C19 | P33261 | CYP2C19 Supersomes, luciferin-H EGE luminescence, 30 min | inhibition, % at 5 µM | actives 21% (n = 96,000);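 active means CYP2C19 inhibition above a set limit at 5 µM in the primary screen, cut at about 50% in these data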;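 further: plate controls were negative control wells for no effect and 2.5 mM tranylcypromine positive control for full effect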
# Target sequence (P33261 whole entry, looked up): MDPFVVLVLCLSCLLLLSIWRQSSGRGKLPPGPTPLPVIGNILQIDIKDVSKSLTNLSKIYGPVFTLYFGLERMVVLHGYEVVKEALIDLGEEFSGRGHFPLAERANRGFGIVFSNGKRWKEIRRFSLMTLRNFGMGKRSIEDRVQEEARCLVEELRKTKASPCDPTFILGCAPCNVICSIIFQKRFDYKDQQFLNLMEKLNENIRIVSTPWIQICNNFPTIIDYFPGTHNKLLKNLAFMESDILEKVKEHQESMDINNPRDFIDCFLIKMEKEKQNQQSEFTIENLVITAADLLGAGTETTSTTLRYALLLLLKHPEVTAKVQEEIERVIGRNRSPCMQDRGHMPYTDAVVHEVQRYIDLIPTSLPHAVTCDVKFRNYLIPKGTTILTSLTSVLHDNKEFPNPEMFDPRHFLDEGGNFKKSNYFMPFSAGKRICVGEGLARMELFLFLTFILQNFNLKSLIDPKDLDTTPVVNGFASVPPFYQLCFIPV
# CYP2C19 activ: increases human CYP2C19 enzyme activity | recombinant CYP2C19, luciferin-H EGE luminescence; stronger effect = higher value; 0 = fully inhibited enzyme, 1 = untreated enzyme | AID 1025 | activation factor at 5 µM | 96,000 tested, under 10 active | P33261;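 active means activation factor of at least 2 at 5 µM in the primary screen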;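 further: 0 = wells with 2.5 mM tranylcypromine and 1 = vehicle-only wells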
# CYP2C9 act: increases human cytochrome P450 2C9 activity; P11712; recombinant CYP2C9, luciferin-H conversion, luminescence; stronger effect = higher value; factor 1 = untreated enzyme, 0 = blocked; activation factor at 5 µM; actives 1.4% (n = 96,000);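 active means activation factor of 2 or more for CYP2C9 at a 5 µM dose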;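 further: 0 = sulfaphenazole-blocked wells and 1 = vehicle-only wells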
# CYP2C9 inh: human CYP2C9 inhibition. P11712. CYP2C9 Supersomes, luciferin-H conversion, luminescence. inhibition, % at 5 µM. actives 20% (n = 96,000);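 active means blocking of liver enzyme CYP2C9 beyond about 50% at 5 µM, limit read from the data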
# PostGolgi yeast: growth inhibition of a yeast mutant, post-Golgi transport screen | post-Golgi transport phenotypic cell assay | actives 0.9% (n = 98,000) | inhibition, % at 10 µM;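 further: yeast cells grown in 1536-well plates; yeast grown about 18 h at 30C before absorbance read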
# PostGolgi ctrl: yeast control strain growth, post-Golgi counter-screen; actives 5% (n = 98,000); efflux-deficient yeast background strain, growth absorbance A615, 16 h; AID 738; inhibition, % at 10 µM
# Active calls of the source: *; . = no result shown. Unless noted, no stated cut-off is given here; in the data, active means inhibition above about 30%; inactive means the rest.
SMILES,CYP2C19 inhib,CYP2C19 activ,CYP2C9 act,CYP2C9 inh,PostGolgi yeast,PostGolgi ctrl
Cc1cc(C)c(C(=O)CSc2nnc(-c3ccccc3Br)o2)cc1C,27.8,0.7,1.2,-24.3,9.2,-1.0
CN(c1ccccc1)S(=O)(=O)c1ccc(NC(=S)Nc2ccccc2)cc1,17.2,0.8,0.4,60.1*,0.5,11.7
C=CCN(CC=C)c1nc2ccccc2nc1C(C#N)C(=O)OC(C)C (centres undefined),.,.,.,.,0.8,21.3
Cc1cccc(NC(=S)NC(NC(=O)c2ccco2)C(Cl)(Cl)Cl)c1 (centres undefined),29.4,0.7,0.2,83.6*,-7.5,-1.8
CCN1CCN(C(=O)Cn2c(=O)sc3ccccc32)CC1,11.8,0.9,0.9,9.7,9.5,9.3
COc1ccc(CC(=O)NCc2ccco2)cc1OC,43.4,0.6,1.1,-10.2,-1.4,10.0
CCn1c(C(C)NC(=O)Cc2ccccc2)nc2ccccc21 (centres undefined),34.7,0.7,1.1,-9.0,-8.1,0.9
O=C1C2C3CCCC3=C3CCCC3C2C(=O)N1c1ccc(F)cc1 (centres undefined),2.0,1,0.9,6.3,-0.1,10.1
CCC(c1nc2ccccc2c(=O)n1CCN1CCOCC1)N1C(=O)c2ccccc2C1=O (centres undefined),2.7,1,0.7,29.2,-1.4,4.3
O=C1C(Cl)=C(N2CCOCC2)C(=O)N1CCc1ccccc1,87.6*,0.1,1,2.3,4.6,12.3
CN1C(=O)C2(N=c3ccccc3=N2)c2ccccc21,18.1,0.8,0.2,80.0*,4.8,26.5
Cc1ccc(-c2cnc(SCC(=O)N3CCCc4ccccc43)n2C)cc1,33.2,0.7,0.8,22.9,-1.1,14.8
O=C1CC2CS(=O)(=O)CC2N1C1CCCCC1 (centres undefined),-12.5,1.1,1.1,-10.0,4.8,25.8
CCCC(=O)Nc1nnc(CCN2CCCCC2)s1,-8.1,1.1,1.1,-10.7,-1.3,17.2
Cn1c(=O)[nH]c(=O)c2c1nc(CN1CCOCC1)n2CCCc1ccccc1,-3.3,1,0.9,9.1,18.9,4.0
O=S(=O)(NCCC1=CCCCC1)c1cccc(S(=O)(=O)N2CCOCC2)c1,76.1*,0.2,0.2,75.4*,-11.4,18.0
CCCOc1ccc2oc(=O)c3c(c2c1)CCCN3C(=O)CN(C)Cc1ccccc1,55.3*,0.4,0.1,86.1*,9.9,10.8
O=C(CN1CCN(Cc2ccccc2)CC1)Nc1cccc(C(F)(F)F)c1,55.0*,0.4,0.5,50.7*,3.2,2.7
COc1ccccc1N(CC(=O)Nc1ccccc1C(=O)NCC(C)C)S(C)(=O)=O,46.8,0.5,0.2,77.1*,1.4,2.5
CCOc1ccc(C2CC(c3ccc(OC)c(OC)c3)n3nc(N)nc3N2)cc1 (centres undefined),2.9,1,1,4.5,1.8,13.8
CSC1=N/C(=C\c2ccc(C)cc2)C(=O)S1,2.3,1,0.9,10.1,2.4,13.5
COc1ccc(C2=CC(=O)OC3(CCCCC3)O2)cc1,95.0*,0.1,0.1,87.9*,4.3,1.9
CCOc1ccccc1NC(=O)c1cc(Cl)ccc1NC(=O)c1ccco1,-3.1,1,1,0.6,-6.3,2.4
CCOc1ccc(C(Nc2ccc(C)cc2)P2(=O)OCCCO2)cc1 (centres undefined),21.6,0.8,1.3,-26.3,3.1,11.6
Cc1cccc2cc(CN(CCCN3CCOCC3)Cc3nnnn3C(C)(C)C)c(=O)[nH]c12,46.0,0.5,0.8,24.9,3.0,5.0
SMILES,CYP2C19 inhib,CYP2C19 activ,CYP2C9 act,CYP2C9 inh,PostGolgi yeast,PostGolgi ctrl
Cc1cc2c(c(=O)n1Cc1cccnc1)C(c1ccccc1)C(C#N)=C(N)O2 (centres undefined),7.0,0.9,0.7,26.5,0.2,-6.4
CC(CC1CC(C)(C)OC1=O)C(=O)Nc1nncs1 (centres undefined),18.4,0.8,1.1,-7.0,-0.5,2.3
COC(=O)c1cccc(NC2CC(=O)N(c3ccc(OC)c(OC)c3)C2=O)c1 (centres undefined),53.1*,0.5,0.9,10.1,8.8,-0.1
O=C(c1cccc(F)c1)N1CCc2ccccc21,26.4,0.7,0.8,19.6,-1.0,-4.6
CCC(C)(C)C1CCc2c(sc(NC(=O)c3ccoc3C)c2C(N)=O)C1 (centres undefined),-4.1,1,1.2,-16.3,12.8,-10.8
CCOc1cc(N2CCOCC2)c(OCC)cc1NC(=O)c1nc2nc(C)cc(C)n2n1,10.8,0.9,0.6,35.6,.,.
COC(=O)C(CC(=O)c1ccc(Cl)cc1)c1ccc(C(C)C)cc1 (centres undefined),2.0,1,1.2,-24.9,20.5,3.0
Cc1cc(=O)oc2cc(OCC(=O)NCc3ccccn3)ccc12,16.1,0.8,1,1.3,1.1,-14.4
COc1ccc(C(C(=O)NC2CCCCC2)N(C(=O)c2cccs2)c2ccc3c(c2)OCO3)cc1 (centres undefined),25.5,0.7,0.5,53.4*,-7.2,0.3
N#CC1(Cc2ccc(Cl)cc2)c2ccccc2C=CN1C(=O)c1ccccc1 (centres undefined),96.5*,0,0.1,92.9*,3.6,23.5
CCOc1cc(NC(=O)C2CC2)c(OCC)cc1NC(=O)c1cccnc1,97.4*,0,0.7,27.0,.,.
CCOC(=O)N1CCC(N2Cc3cccc(C(=O)O)c3C2=O)CC1,3.8,1,0.6,38.3,-2.0,0.5
O=C(CCn1c(=O)sc2ccccc21)NCCC1=CCCCC1,88.2*,0.1,1.7,-74.9,.,.
CC(C)(C)NC(=O)c1cccc(NC(=O)c2ccc(NC(=O)c3ccco3)cc2)c1,73.8*,0.3,0,96.8*,-7.7,9.5
COC(=O)C(NC(C)=O)(Nc1nc2c(C)cc(C)cc2s1)C(F)(F)F (centres undefined),91.6*,0.1,0,99.3*,11.4,14.2
CCCc1ccc(OCCNC(=O)CC)cc1,55.6*,0.4,0.7,29.4,-5.1,2.4
COc1cccc(C(C#N)N2N=C(C)CC2(C)C)c1O (centres undefined),.,.,0.9,6.5,-5.1,5.1
Cc1ccccc1NC(=O)/C=C/c1cccc(C(F)(F)F)c1,5.0,0.9,2.2*,-121.8,7.2,1.1
O=C(Nc1ccc(SC(F)F)cc1)C1=COCCO1,3.5,1,1.1,-8.6,-1.1,-0.3
Cc1ccc2c(c1)c(C)c(C)n2CC(O)Cn1nc(C)c(Br)c1C (centres undefined),97.1*,0,0,95.7*,-0.1,17.5
Cc1nn(C)c(C)c1/C=N/O,-13.6,1.1,1.2,-21.3,2.5,13.9
COc1cc([C@H]2[C@@H]3CCCC[C@]3(O)CCN2CC(=O)Nc2ccc(C)cc2)ccc1O,63.2*,0.4,0.3,74.1*,-6.6,4.7
CC(C)COc1ccccc1C(=O)NC(CO)C(=O)O (centres undefined),0.1,1,0.9,13.7,2.2,8.0
Cc1cc(C)n2nc(C(=O)Nc3ccc4c(c3)OCO4)cc2n1,5.3,0.9,0.9,8.8,-2.3,-0.9
CCn1nc(C)c(C(=O)Nc2cc(Oc3ccc(Cl)cc3)cc([N+](=O)[O-])c2)c1C,24.7,0.8,0.5,48.3,-12.3,8.0
